Screening results from PubChem.
This is a sample that favours compounds with a hit; in the whole collection about 3.2% have one here.
FBA Mtb inh = inhibitors of M. tuberculosis fructose-bisphosphate aldolase; P9WQA3; purified M. tuberculosis FBA, fluorescence read-out; inhibition, % at 1 µM; 2.3% of 360,000 active; in the data active means inhibition above about 27%;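 further: 0% = vehicle and 100% = reference inhibitor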
Target sequence (P9WQA3 whole entry, looked up): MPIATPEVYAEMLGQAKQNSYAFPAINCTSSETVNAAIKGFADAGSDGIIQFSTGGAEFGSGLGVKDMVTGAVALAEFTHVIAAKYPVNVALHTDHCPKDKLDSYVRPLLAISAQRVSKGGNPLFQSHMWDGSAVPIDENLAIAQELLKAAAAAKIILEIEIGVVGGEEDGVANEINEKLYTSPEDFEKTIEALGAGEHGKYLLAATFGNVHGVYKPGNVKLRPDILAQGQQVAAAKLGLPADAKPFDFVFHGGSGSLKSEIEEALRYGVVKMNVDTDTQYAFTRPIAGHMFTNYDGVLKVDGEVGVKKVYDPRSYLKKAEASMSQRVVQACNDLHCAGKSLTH
Mtb bLac sens = beta-lactam sensitization of Mtb H37Rv; M. tuberculosis H37Rv growth with meropenem, percent inhibition; inhibition, % at 25 µM; 0.27% of 330,000 active; AID 434955; call rule not given here;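 further: growth measured after seven days incubation then overnight dye step; 0% = bacteria only wells and 100% = bacteria with antibiotic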
GDH-TPI counter = counter-screen for M. tuberculosis FBA inhibitors: GDH-TPI coupled enzymes; AID 588335; inhibition, % at 4.8 µM; GDH-TPI coupled enzyme counterscreen, NADH absorbance; 1.2% of 360,000 active; in the data active means inhibition above about 30%;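 further: 0% = DMSO wells and 100% = wells lacking the enzyme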
Rv3671c protease = inhibitors of M. tuberculosis serine protease Rv3671c; P9WHR9; inhibition, % at 5.96 µM; 0.048% of 320,000 active; AID 2606; in the data active means inhibition above about 38%;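 further: extracellular domain of Rv3671c used as enzyme; 0% = enzyme with DMSO and 100% = no enzyme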
SSB-PriA inh = K. pneumoniae PriA-SSBct interaction inhibition; AlphaScreen SSBct-PriA binding, biotinylated peptide; inhibition, % at 33 µM; 0.6% of 430,000 active; in the data active means inhibition mostly above about 37%, no sharp cut-off; inactive means mostly below about 20%;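 further: plate controls were negative control peptide for no effect and reference peptide for full effect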
Mtb UGM inh = Mtb UDP-galactopyranose mutase inhibition; 0.06% of 320,000 active; AID 504406; P9WIQ1; purified UGM, fluorescence polarization probe displacement; inhibition, % at 10 µM; in the data active means inhibition above about 10%, passing the limit was not always enough
* = called active by the depositor; ! = not confirmed by another sample.

For COc1cc2cnc(-c3ccccc3)cc2cc1OC the results were FBA Mtb inh 6.3, Mtb bLac sens 61.7, GDH-TPI counter 16.3, Rv3671c protease 2.6, SSB-PriA inh -9.4 and Mtb UGM inh -2.2.
Screening COc1cc(/C=N\NC(=O)c2sc(N)nc2C)cc(OC)c1OC returned FBA Mtb inh -9.1, Mtb bLac sens 39.3, GDH-TPI counter 41.5*, Rv3671c protease 2.6 and Mtb UGM inh -1.0.
Screening Cc1cc2cc(CNC(=O)Nc3cccc(Cl)c3)ccc2n1C returned FBA Mtb inh -1.9, Mtb bLac sens 3.4, GDH-TPI counter 13.2, Rv3671c protease -13.3, SSB-PriA inh 59.8*! and Mtb UGM inh 0.7.
For COc1cc(/C=C2\SC(=O)N(c3ccc(O)cc3)C2=O)cc(OC)c1OC the results were FBA Mtb inh -2.9, Mtb bLac sens 0.0, GDH-TPI counter 48.1*, Rv3671c protease -0.5, SSB-PriA inh -3.0 and Mtb UGM inh -0.4.
`CSC1CC2CCC(C1)N2C(=O)c1ccsc1` (centres undefined) gave SSB-PriA inh 94.0*.
`COc1ccc(C=NNC(=O)CCc2c(C)n[nH]c2C)c(OC)c1OC` gave SSB-PriA inh 2.3.
`COc1ccc2oc(=O)c(-c3nc4ccccc4o3)cc2c1` gave FBA Mtb inh 26.8, Mtb bLac sens 79.8, GDH-TPI counter 20.1, Rv3671c protease -0.6, SSB-PriA inh -0.9 and Mtb UGM inh -1.8.
Screening Cc1cccn2c(=O)c3cc(C(=O)N4c5ccccc5CC4C)n(C)c3nc12 (centres undefined) returned FBA Mtb inh 0.1, Mtb bLac sens -8.3, GDH-TPI counter 7.7, Rv3671c protease 0.4, SSB-PriA inh -1.3 and Mtb UGM inh 0.5.
Screening Cc1ccc(-c2cc(C(F)(F)F)c(C#N)c(=O)[nH]2)cc1 returned FBA Mtb inh 138.8*, Mtb bLac sens -5.7, GDH-TPI counter 17.1, Rv3671c protease -7.4, SSB-PriA inh -9.4 and Mtb UGM inh 2.1.
O=C(COc1ccc(Cl)cc1)NCc1cc(-c2ccc(F)cc2F)on1 was read as SSB-PriA inh -21.0.
For Cc1ccc(C(=O)N/N=C/c2c[nH]c3ccccc23)o1 the results were FBA Mtb inh -2.7, Mtb bLac sens 6.0, GDH-TPI counter 31.1*, Rv3671c protease -1.5 and Mtb UGM inh -0.3.
COc1ccccc1CC(=O)N1CCN(c2ccc(-c3ccccn3)nn2)CC1 was read as SSB-PriA inh 158.0*.
For COc1ccc(/C=C/C(=O)NCCN2CCOCC2)cc1OC the results were FBA Mtb inh 9.8, Mtb bLac sens -4.3, GDH-TPI counter 1.3, Rv3671c protease -0.8, SSB-PriA inh -0.6 and Mtb UGM inh -1.6.
COc1ccc(/C=C/c2cc(C(=O)O)c3ccccc3n2)cc1 was read as FBA Mtb inh 3.1, Mtb bLac sens -0.5, GDH-TPI counter 32.5*, Rv3671c protease -11.1, SSB-PriA inh -4.9 and Mtb UGM inh 7.4.
O=C(O)COc1ccc2c(c1)O/C(=C\c1cccs1)C2=O was read as FBA Mtb inh 4.9, Mtb bLac sens 5.0, GDH-TPI counter 41.8*, Rv3671c protease -8.1, SSB-PriA inh 5.4 and Mtb UGM inh 2.1.
Screening CC(=O)N1CCN(c2cc3c(cc2F)c(=O)c(C(=O)Nc2nnc(C(C)C)s2)cn3C2CC2)CC1 returned SSB-PriA inh -20.0.
CCOC(=O)N1CCN(C(=O)c2cc3c(=O)n4cccc(C)c4nc3s2)CC1 was read as FBA Mtb inh 15.9, Mtb bLac sens 7.3, GDH-TPI counter 9.1, Rv3671c protease -8.9, SSB-PriA inh -18.2 and Mtb UGM inh -1.5.
For COC(=O)/C=C1\S/C(=N/N=C/c2ccco2)NC1=O the results were FBA Mtb inh -7.7, Mtb bLac sens 91.4, GDH-TPI counter 32.7*, Rv3671c protease -1.2 and Mtb UGM inh -4.5.
`Nc1ccc(-c2nc3ncccc3o2)cc1` gave FBA Mtb inh active, Mtb bLac sens 3.9, GDH-TPI counter 42.7*, Rv3671c protease -5.1, SSB-PriA inh 0.6 and Mtb UGM inh 0.1.
For O=C(NCCCN1CCOCC1)c1ccc2c(c1)N(Cc1ccccc1)CCS2 the results were FBA Mtb inh 119.4*, Mtb bLac sens -3.1, GDH-TPI counter 0.5, Rv3671c protease -25.0, SSB-PriA inh 2.5 and Mtb UGM inh 2.1.
For Cc1ccc(S(=O)(=O)NCCN2CCN(c3ccccc3)CC2)cc1C the results were SSB-PriA inh -20.0.
For COc1ccc2ccc3cccc[n+]3c2c1 the results were FBA Mtb inh 133.7*, GDH-TPI counter -1.5 and SSB-PriA inh -3.9.
Cc1cccc(-c2ccc(C=Nc3c(C)n(C)n(-c4ccccc4)c3=O)o2)c1 was read as FBA Mtb inh 3.2, Mtb bLac sens 88.3, GDH-TPI counter 37.3*, Rv3671c protease -1.1, SSB-PriA inh 49.9* and Mtb UGM inh -0.1.
For CCC(C)n1c(=O)c2ccccc2n(Cc2nc(-c3cccc(Br)c3)no2)c1=O (centres undefined) the results were SSB-PriA inh -17.0.
For COc1ccccc1N1C(=O)c2ccccc2NC1C(OC)OC (centres undefined) the results were FBA Mtb inh 11.7, Mtb bLac sens -17.2, GDH-TPI counter 3.6, Rv3671c protease -4.6, SSB-PriA inh -3.9 and Mtb UGM inh -0.7.
`COc1cc2c(cc1OC)C(C)=NCC2` gave FBA Mtb inh active, Mtb bLac sens -3.3, GDH-TPI counter 0.0, Rv3671c protease -6.4, SSB-PriA inh -6.8 and Mtb UGM inh -2.0.
Screening CCS(=O)(=O)NCCc1cc2cc(C)c(C)cc2[nH]c1=O returned FBA Mtb inh 4.0, GDH-TPI counter 31.1* and SSB-PriA inh -3.8.
`O=C(Nc1nc2c(Cl)c(Cl)ccc2s1)c1ccco1` gave SSB-PriA inh -4.0.
c1ccc(-c2ncc3ccccn23)cc1 was read as FBA Mtb inh 19.1, Mtb bLac sens -3.6, GDH-TPI counter 2.6, Rv3671c protease 9.7, SSB-PriA inh -10.4 and Mtb UGM inh 1.4.
`COc1cc(C=NNC(=O)c2cc(-c3cccc(OC(C)C)c3)nc3ccccc23)ccc1O` gave SSB-PriA inh -5.3.
O=C(CN1C(=O)CCC1=O)N1CCCC(c2nnc(C(F)(F)F)o2)C1 (centres undefined) was read as SSB-PriA inh -11.0.
